Screening results as filed in PubChem BioAssay.
In the library only some 19% were active in any assay of this set; here they are far more common.
TGFb SMAD3 inh – qHTS for Inhibitors of TGF-b | HepG2 CAGA-GFP TGF-b/SMAD3 reporter, GFP fluorescence, 18 h; TGF-beta stimulated, 500 pg/mL final | Potency, µM (highest dose often 46.1 µM), for the others: at the top dose activity, negative = inhibition, most hits filed as inhibitors | 410,000 tested, 1.2% active | AID 588855, 2011; note: potency is the fitted concentration of half-maximal effect; % is set by controls: 0 for no effect and ±100 for the full control effect; nearly all actives have a fitted effect of over 65% in size
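Read-out: total well GFP (ex488/em500-530) summed from mean per-cell fluorescence. Cells: HEPG2 CAGA-GFP, 1% FBS DMEM, 18 h at 37 degrees C with 500 pg/mL final TGF-beta. Unstimulated wells served as the full-inhibition control; stimulated DMSO wells = 0%.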
TDP1 block – qHTS Assay for Inhibitors of Tyrosyl-DNA Phosphodiesterase (TDP1) | Tyrosyl-DNA phosphodiesterase 1 (Homo sapiens), Q9NUW8 | recombinant TDP1, AlphaScreen DNA substrate cleavage | Potency, µM (series often up to 130 µM), without a hit: at the highest dose activity change, negative = inhibition, actives largely listed as inhibitors | 350,000 tested, 0.28% active; note: potency is the fitted concentration of half-maximal effect; % is set by controls: 0 for no effect and ±100 for the full control effect; nearly all actives have a fitted effect of over 40% in size
Target sequence (Q9NUW8 whole entry, looked up): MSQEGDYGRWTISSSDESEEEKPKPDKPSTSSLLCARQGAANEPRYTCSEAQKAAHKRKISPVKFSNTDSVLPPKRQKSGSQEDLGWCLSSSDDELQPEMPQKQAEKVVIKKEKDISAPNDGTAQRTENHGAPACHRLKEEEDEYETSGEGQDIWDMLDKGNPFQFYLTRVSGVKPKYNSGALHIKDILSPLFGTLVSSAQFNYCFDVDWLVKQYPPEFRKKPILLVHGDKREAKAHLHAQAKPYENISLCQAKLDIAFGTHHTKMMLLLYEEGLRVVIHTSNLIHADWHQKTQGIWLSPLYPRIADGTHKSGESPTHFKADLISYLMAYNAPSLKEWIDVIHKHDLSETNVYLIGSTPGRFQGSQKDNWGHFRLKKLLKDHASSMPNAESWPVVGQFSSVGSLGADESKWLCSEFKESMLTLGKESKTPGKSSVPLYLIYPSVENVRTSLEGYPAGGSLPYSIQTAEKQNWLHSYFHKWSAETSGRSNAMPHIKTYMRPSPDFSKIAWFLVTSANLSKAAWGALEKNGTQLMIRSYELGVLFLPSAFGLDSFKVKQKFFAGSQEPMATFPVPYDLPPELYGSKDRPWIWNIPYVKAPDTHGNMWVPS
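Recombinant E. coli-expressed Tdp1 (1 nM) preincubated with compound 15 min at RT, then 5'-biotin/3'-phosphotyrosine-FITC DNA substrate (15 nM) added for 5 min. AlphaScreen beads (10 ug/ml) added, 10 min RT; tyrosine-FITC cleavage read as signal loss.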
IL1B secr inh – qHTS for Inhibitors of Inflammasome Signaling: IL-1-beta AlphaLISA Primary Screen | THP-1 LPS/ATP IL-1B secretion, AlphaLISA, 16 h; hits give low values | activity change, % at 57.5 µM | 360,000 tested, 4.7% active | AID 743279, 2014; in the data active = activity change below about -50%; inconclusive = mostly about -30% to -49%; note: % is set by controls: 0 for no effect and ±100 for the full control effect
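Secreted IL-1B measured by AlphaLISA bead assay after 16 h compound exposure of THP-1 cells; compounds (final up to 57.5 uM) added 1 h before LPS (250 ng/mL) and ATP (1.25 mM) stimulation; lower signal means less secretion.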
TDP1 cell CPT – qHTS for Inhibitors of human tyrosyl-DNA phosphodiesterase 1 (TDP1): qHTS in cells in presence of CPT; 420,000 tested, 12% active; Potency, µM (highest dose often 46.2 µM), for inactives: top-dose activity change, negative = growth inhibition, actives largely listed as inhibitors; chicken DT40 Tdp1-/-;hTDP1 cells + 20 nM CPT, ATP luminescence, 48 h; note: potency is the fitted concentration of half-maximal effect; % is set by controls: 0 for no effect and ±100 for the full control effect; nearly all actives have a fitted effect of over 55% in size
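Chicken DT40 Tdp1-/- cells complemented with human TDP1, 400 cells/well, exposed to compounds plus 20 nM camptothecin for at least 48 h at 37 C; viability read as ATP content by CellTiter-Glo luminescence.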
DT40 TDP1 no CPT – qHTS for Inhibitors of human tyrosyl-DNA phosphodiesterase 1 (TDP1): qHTS in cells in absence of CPT. Potency, µM (titrated, usually from 46.2 µM), for the others: at the top dose activity change, negative = growth inhibition, most hits filed as inhibitors. DT40 Tdp1-/- hTDP1 cells, no CPT, ATP luminescence, 48 h. 420,000 tested, 15% active; note: potency is the fitted concentration of half-maximal effect; % is set by controls: 0 for no effect and ±100 for the full control effect; nearly all actives have a fitted effect of over 55% in size
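Growth of hTDP1-complemented DT40 Tdp1-knockout cells is measured by ATP luminescence after at least 48 hr compound exposure at 37 °C, with DMSO substituting for the 20 nM CPT used in the parallel screen.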
HepG2 viability – qHTS for Inhibitors of TGF-b: Cytotox Counterscreen; 410,000 tested, 0.76% active; HepG2 CAGA-GFP viability, ATP luminescence, 18 h; Potency, µM (doses to about 46.1 µM), inactives show at the top dose activity change, negative = cytotoxicity, usual class: cytotoxic; note: potency is the fitted concentration of half-maximal effect
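CellTiter-Glo luminescence gave cytotoxicity after 18 hours at 37 degrees C. The cells were HepG2 CAGA-GFP in 1% FBS DMEM, stimulated with 500 pg/mL TGF-beta after compound addition. %Activity was normalised to no-cell wells (complete cell-killing) and DMSO (no toxicity), and curves were fitted and classified.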
The depositor's hits bear a star; ? = inconclusive; nt = not tested or not shown; [ ] = remark or other dose. Unless noted, calls come from the whole dose curve; as a rule, active = well fitted curve in the direction sought with a large enough effect; inconclusive = small, poorly fitted or top-dose-only effect, or another doubt; inactive = no such curve, though single readings can be large; an effect the other way counts as inactive or inconclusive.

SMILES	TGFb SMAD3 inh	TDP1 block	IL1B secr inh	TDP1 cell CPT	DT40 TDP1 no CPT	HepG2 viability
Cc1ccc(Cl)cc1N1CCN(C(=O)C2CCN(Cc3nc(-c4cccc(Cl)c4)oc3C)CC2)CC1	-4.1%	1.2%	nt	?	14.6µM*	-22.0%
CN(Cc1cnn(C)c1)C(=O)c1cc(COc2c(F)cccc2F)on1	-1.1%	0.0%	0.0	24.8%	7.8%	-5.8%
O=S(=O)(Cc1ccccc1)NC1c2ccccc2Oc2ccccc21	-6.2%	nt	-16.9	14.6µM*	20.6µM*	-28.3%
COc1ccc(C(CC(=O)Nc2ccc(OC)c(OC)c2)N2Cc3ccccc3C2=O)cc1 (centres undefined)	?	-2.8%	nt	?	?	-10.7%
COc1ccc(C#Cc2cccc(-c3nc(C(=O)NCCCN4CCOCC4)cc4c3[C@H](CCO)N(S(=O)C(C)(C)C)C4)c2)cc1OC (some centres undefined)	-44.3%	nt	-26.6	?	23.1µM*	-4.6%
COC(=O)C1=CN(c2ccc(C(C)(C)C)cc2)C(N)=C(C#N)C1c1ccccc1F (centres undefined)	nt	nt	20.0	?	20.6µM*	nt
CCCCNc1nc2c(-c3cccc(C)c3)nnn2c2ccccc12	-11.0%	6.4%	nt	-20.2%	-18.5%	9.3%
O=C(c1cccc(Cn2cccn2)c1)N1CCC(n2c(C3CCCO3)nc3cc(C(F)(F)F)ccc32)CC1 (centres undefined)	nt	nt	nt	4.7%[9.04 µM]	-4.0%	nt
c1ccc(-c2csc(NNC3=NCCCCC3)n2)cc1	?	9.5%	-13.4	2.06µM*	1.84µM*	-30.8%
CC(C)Cc1nn2c(=O)cc(COC(=O)c3cccc(NS(C)(=O)=O)c3)nc2s1	0.9%	1.2%	nt	3.1%	-0.9%	3.4%
Cc1oc2ncn(CC(C)C)c(=O)c2c1C(=O)N1CCN(c2ccc(F)cc2)CC1	?	3.2%	nt	-21.9%	-25.8%	-3.2%
Cc1ccc(C2=NNC(=Nc3ccc(F)cc3)SC2)cc1	0.0%	3.0%	-74.3*	?	?	-10.4%
Cc1ccc(CN2CCc3nnc(C(NC(=O)c4ccoc4)C(C)C)n3CC2)cc1C (centres undefined)	nt	nt	nt	7.4%	-8.6%	nt
CCc1c(C)[nH]n(-c2nc(-c3ccccc3)cs2)c1=O	?	5.7%	-7.2	-7.0%	-26.1%	-10.0%
Cc1ccc(S(=O)(=O)N2CCOCC2)cc1C(=O)N1CCc2ccccc21	1.3%	1.3%	5.0	-0.8%	?	2.2%
Cc1cccc(C(=O)O[C@H]2[C@H](Cc3ccccc3)NS(=O)(=O)[C@H]3CC4C=C[C@]23O4)c1	?	0.6%	-23.6	?	?	-1.4%
Cc1cccc(S(=O)Cc2ccc(C(=O)NC3CCCCCC3)o2)c1 (centres undefined)	8.6%	2.6%	nt	11.6µM*	?	-2.9%
CCC1CN(C(=O)N2CCC(C(=O)NCc3ccccc3OC)CC2)c2cc(C)ccc2O1 (centres undefined)	-1.4%	2.6%	5.4	16.4µM*	?	1.5%
CN(c1ccccc1)S(=O)(=O)c1cccc(NC(=O)CSc2nncs2)c1	?	3.5%	0.6	7.31µM*	8.2µM*	8.2%
CS(=O)(=O)N1CCCC(C(=O)Nc2ccc(F)c(F)c2)C1 (centres undefined)	12.5%	1.3%[56.1 µM]	1.0	-2.4%	?	4.6%
Cc1ccc(/C(N)=N/OC(=O)CCCc2ccccc2)cc1	-6.9%	50.1µM*	11.1	-15.4%	4.9%	-3.1%
Cc1cccc(C(=O)N2CCC(=O)N(C(COCc3cccc(Cl)c3)Cc3ccccc3)CC2)c1 (centres undefined)	?	1.3%	-28.9	?	16.4µM*	8.0%
O=C(Nc1ccc(N2CCN(C(=O)c3ccc(Cl)cc3)CC2)cc1)c1cc2ccccc2o1	-8.1%	5.9%	-0.8	?	-19.1%	4.2%
CCN(CC)C(=O)CSc1nc2ccc(NC(=O)CSc3nnc(COc4ccccc4C)n3C)cc2s1	-12.2%	1.0%	-12.6	?	?	-1.8%
COc1cc(/C=C2/CCC/C(=C\c3cc(O)c(OC)c(Cl)c3)C2=O)cc(Cl)c1O	?	6.4%	-107.1*	10.3µM*	10.3µM*	12.6µM*
SMILES	TGFb SMAD3 inh	TDP1 block	IL1B secr inh	TDP1 cell CPT	DT40 TDP1 no CPT	HepG2 viability
COc1ccc(CCNC(=O)Cn2c(=O)c3cccn3c3ccccc32)cc1OC	-35.4%	2.6%	nt	?	23.1µM*	4.7%
O=C(NCCc1cn2ccccc2n1)c1cc(COc2ccc3ncccc3c2)on1	1.4%	2.7%	-10.6	4.11µM*	5.8µM*	-5.2%
COc1cc(/C=C2\C(=O)N(c3ccccc3)N=C2C)ccc1Oc1ccc([N+](=O)[O-])cc1[N+](=O)[O-]	?	11.0%	?	16.4µM*	18.4µM*	-43.6%
CN1CCN(c2ccc(CNS(=O)(=O)Cc3cccc(C(F)(F)F)c3)cc2)CC1	?	5.5%	-0.1	6.51µM*	3.66µM*	-54.2%
CCOC(=O)c1ccc(CN2C(=O)c3ccccc3S2(=O)=O)cc1	0.4%	nt	35.2	-4.2%	-4.6%	10.2%
COc1ccc(NC(=O)C2CCN(c3nc(C)cc(C)n3)CC2)cc1	-3.6%	-4.4%	10.7	-8.8%	-28.9%	8.8%
Cc1ccc(C(=O)c2cn(Cc3ccccc3F)c3cc4c(cc3c2=O)OCCO4)cc1	7.4%	9.2%	nt	?	?	-1.1%
Nc1nonc1-c1nc2ccccc2n1Cc1ccccc1	-4.8%	0.0%	?	?	29.1µM*	-23.6%
COc1ccc(-n2cc(-c3ccc4c(c3)OCO4)n(CC(=O)Nc3cccc(C)c3)c2=O)cc1	-27.9%	0.0%[12.3 µM]	nt	23.1µM*	?	-20.2%
Cc1ccc(S(=O)(=O)NN2C(=O)/C(=C\c3ccc(Cl)cc3)SC2=S)cc1	-4.0%	nt	5.9	8.5%	-9.3%	-13.2%
COc1ccccc1N1CCN(C(=O)CCC(=O)N2CCN(c3ccc(F)cc3)CC2)CC1	?	nt	65.4	-29.6%	?	-17.6%
Cc1c(CNC2CCCCCC2)c(C(=O)O)c(C)n1Cc1ccc(F)cc1Cl	3.9%	2.5%	nt	?	?	-6.0%
C1=C(c2ccc3c(c2)CN(Cc2cccn2-c2ncccn2)CCO3)Cc2ccccc21	nt	nt	nt	?	-0.2%	nt
CCOc1ccc(-c2nc(N)ncc2Oc2ccccc2Br)c(O)c1	?	0.0%	-22.2	?	?	11.2µM*
